In the library only some 2.8% were active in any assay of this set; here they are far more common.
KKLEB cytotox – CF airway cell cytotoxicity counter-screen; AID 602141; hit rate 0.36% among 360,000; activity change (cytotoxicity), % at 5 µM; KKLEB CF airway cells viability, ATPlite luminescence, overnight; active compounds read low; cells stimulated with P. aeruginosa culture filtrate;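 active = corrected activity change at or below -50% at 5 µM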
Beta2AR agonist – agonists of human beta-2 adrenergic receptor inducing internalization | P07550 | Am2.2-beta2AR cells, FAP receptor internalization, flow cytometry | response, % (test concentration not listed) | hit rate 0.43% among 340,000 | AID 504454;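 active = response above a set limit, near 3 SD of response in nonfluorescent compounds, cut at about 42% in these data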
TRPM1 prom inh – inhibitors of MITF-driven TRPM1 promoter in melanoma cells; SK-MEL-5 TRPM1 promoter luciferase, 24 h; hit rate 0.83% among 330,000; inhibition, % at 12.5 µM;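 active = mean inhibition across replicates of 60% or more, whatever share of single replicates reaches that level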
CF NFkB inh – inhibitors of cystic fibrosis induced NF-kB; AID 588850; hit rate 0.86% among 360,000; KKLEB NF-kB-GFP reporter, PAF-induced, GFP fluorescence overnight; inhibition, % at 5 µM;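 active = at least 50% inhibition at 5 µM, scaled per plate between neutral and stimulator controls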;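 note: PAF is a Pseudomonas aeruginosa culture filtrate used as stimulus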
HIF-2a inh – blocks HIF-2a reporter activity; 786-0 RCC cells HIF-2a reporter, luciferase luminescence, overnight; inhibition, % at 18.8 µM; hit rate 0.72% among 360,000; AID 624352;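 active = inhibition of the luminescence signal of 40% or more relative to plate controls, in a single-dose primary screen at 18.75 µM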
Peg3 promoter – inhibitors of Peg3 promoter. inhibition, % at 20 µM. hit rate 1.7% among 360,000. HeLa PEG-Prom luciferase reporter, luminescence, overnight;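 active = inhibition of at least 50% at 20 µM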
Mdm2 MdmX conf – Mdm2/MdmX (human) interaction inhibition, confirmed. shares compounds with HIF-2a inh. SaOS-2 split-luciferase Mdm2/MdmX complementation, luminescence. inhibition, % at 8 µM. hit rate 99% among 740. AID 504601;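 active = mean inhibition of the luminescence signal across two replicates at or above 26 percent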
Target sequence (O15151 whole entry, looked up): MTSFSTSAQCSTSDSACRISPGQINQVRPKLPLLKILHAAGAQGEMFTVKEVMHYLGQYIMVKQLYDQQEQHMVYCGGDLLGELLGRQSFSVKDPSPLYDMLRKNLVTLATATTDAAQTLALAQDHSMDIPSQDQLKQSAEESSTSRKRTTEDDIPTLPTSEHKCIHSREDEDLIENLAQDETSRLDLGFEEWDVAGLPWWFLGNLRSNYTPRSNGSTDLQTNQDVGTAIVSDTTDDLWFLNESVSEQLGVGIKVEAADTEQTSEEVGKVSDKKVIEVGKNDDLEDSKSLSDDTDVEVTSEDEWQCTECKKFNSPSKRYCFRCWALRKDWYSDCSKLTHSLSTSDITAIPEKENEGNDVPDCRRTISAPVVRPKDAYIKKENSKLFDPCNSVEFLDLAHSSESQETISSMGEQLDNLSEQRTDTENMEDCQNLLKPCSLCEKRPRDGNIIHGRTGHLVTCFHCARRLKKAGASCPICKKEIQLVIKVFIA
Target sequence (Q00987 whole entry, looked up): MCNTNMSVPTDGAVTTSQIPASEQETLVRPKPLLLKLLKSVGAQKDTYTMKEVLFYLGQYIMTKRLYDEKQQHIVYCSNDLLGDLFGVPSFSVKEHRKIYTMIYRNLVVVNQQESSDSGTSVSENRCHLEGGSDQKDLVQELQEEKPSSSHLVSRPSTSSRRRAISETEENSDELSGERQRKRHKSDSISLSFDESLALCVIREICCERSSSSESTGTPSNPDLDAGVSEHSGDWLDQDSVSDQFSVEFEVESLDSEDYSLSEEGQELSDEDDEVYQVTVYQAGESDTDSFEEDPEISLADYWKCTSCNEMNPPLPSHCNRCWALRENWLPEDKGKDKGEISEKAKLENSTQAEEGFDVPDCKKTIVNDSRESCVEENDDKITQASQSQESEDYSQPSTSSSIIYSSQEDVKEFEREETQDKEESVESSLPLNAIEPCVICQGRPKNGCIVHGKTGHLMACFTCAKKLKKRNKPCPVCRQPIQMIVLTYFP
HIF-2a inh conf – HIF-2a inhibition, single concentration confirmation; 786-0 RCC cells, HIF-2a luciferase reporter luminescence, overnight; AID 651580; hit rate 56% among 1,800; inhibition, % at 18.8 µM; shares compounds with HIF-2a inh;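 active = mean inhibition across four replicates of at least 40 percent at the single tested concentration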
HIF-1a cs – counter-screen for HIF-2a inhibitors: HIF-1a inhibition in MiaPaCa-2 cells; inhibition, % at 18.8 µM; hit rate 72% among 1,800; MiaPaCa-2 HIF-1a luciferase reporter, desferoxamine, overnight; shares compounds with HIF-2a inh; AID 651589;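 active = mean inhibition of the reporter signal across four replicates at the single tested dose of 50% or more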
A number is an active result; – = inactive; · = no result given; ! = not active in a repeat.

SMILES	KKLEB cytotox	Beta2AR agonist	TRPM1 prom inh	CF NFkB inh	HIF-2a inh	Peg3 promoter	HIF-2a inh conf	HIF-1a cs	others
Cc1cc2nc[nH]c(=O)n2n1	–	·	·	–	–	–	·	·
CC(C)=NOc1cc(NC(=O)CCl)cc([N+](=O)[O-])c1	-57.0	–	87.2	78.6	43.9	110.3	66.3	106.5	Mdm2 MdmX conf=103.2
Cc1c(C(=O)Nc2nonc2-c2ccc(F)cc2)oc2ccc(F)cc12	–	–	–	–	–	–	·	·	Mdm2 MdmX conf=90
C[C@@H]1CN([C@H](C)CO)C(=O)c2c(c3ccccc3n2C)-c2ccccc2CO[C@H]1CN(C)C(=O)CCC(F)(F)F	–	·	·	–	–	–	·	·
CC(C)(C)OC(=O)N1CCC(NC(=O)c2[nH]c(C(F)(F)F)nc2-c2ccccc2)CC1	–	·	·	–	–	–	·	·
CCN(CC)S(=O)(=O)c1cccc(NC(=O)CC2CCCC2)c1	–	–	–	–	–	–	·	·
COc1ccc(CNCCc2ccccc2)cc1OCC(N)=O	–	–	–	–	–	–	·	·
O=C(O)c1ccc(Sc2nnnn2-c2ccccc2)c([N+](=O)[O-])c1	–	–	–	–	–	–	·	·
Cc1ccc([C@H]2C[C@@H](n3cc(COC(=O)c4ccccc4)nn3)[C@H](O)CN2C(=O)c2cccs2)cc1	–	·	·	–	–	–	·	·
CC(=O)Nc1ccc(NC(=O)c2oc3cc(C)c(C)cc3c2C)cc1	–	–	–	–	52	–	74	–
CCOC(=O)C(=O)N(C)c1c(CC)nc2c(OCc3ccccc3C)cccn12	–	·	·	–	–	–	·	·
CCCCCCCCN1C(=O)[C@H](CC(=O)N2CCCC2)C[C@@]2(C(=O)OC)CC(C)(C)CC=C12	·	·	·	·	–	·	·	·
CSC(=Nc1ccccc1)N=C(SCc1ccccc1)N(C)C	–	–	116	–	83	96	74	107
O=c1c2c3nc4ccccc4nc3n(Cc3ccccc3)c2ncn1Cc1ccco1	–	–	–	–	44	76	–	78
NCC(O)COCCC12CC3CC(CC(C3)C1)C2 (stereo not drawn)	–	–	–	–	–	–	·	·
COCCNc1nnc(SCC(=O)c2cc(C)n(C3CC3)c2C)s1	–	·	·	–	–	–	·	·
CC(O)CC(=O)OC[C@]12CC[C@H]3[C@@](C)(CC[C@H]4C(C)(C)CCC[C@]34C)[C@@H]1CC(C1=CC(=O)OC1O)O2 (stereo partly drawn)	-88.0	·	·	104.4	93.4	99.1	96.2	107.5
N#Cc1c(NC(=O)CSc2nc(N)cc(=O)[nH]2)sc2c1CCCCCC2	–	–	–	–	–	–	·	·
CCOC(=O)COc1ccc(S(=O)(=O)N2CCc3ccccc3C2)cc1	–	–	–	–	44	–	–	–
O=C(NC1CCCCC1)c1n[nH]c2c1CCCCC2	–	–	·	–	44.4	55.6	74.7	74.2
CC(=O)OC(C)(C)/C=C/C(=O)[C@](C)(O)C1[C@H](O)C[C@@]2(C)C3CC=C4C(C=C(O[C@@H]5O[C@H](CO)[C@@H](O)[C@H](O)[C@H]5O)C(=O)C4(C)C)[C@]3(C)C(=O)C[C@]12C (stereo partly drawn)	-68	–	–	74	46	57	–	–
Cc1ccc(-c2noc(CCC(=O)NCC3CCCO3)n2)cc1 (stereo not drawn)	–	–	–	–	–	–	·	·
N#Cc1c(NC(=O)CSc2ncn[nH]2)sc2c1CCCCC2	–	–	80	–	90	–	96	70
O=C(Nc1cccc(NC(=O)c2cc([N+](=O)[O-])ccc2Cl)n1)c1cc([N+](=O)[O-])ccc1Cl	–	–	–	–	84	93	–	102	Mdm2 MdmX conf=100
CC(C)c1cccc(O)c(=O)c1	–	–	·	–	–	–	·	·	Mdm2 MdmX conf=97
O=C(OCC(=O)c1c[nH]c2ccccc12)c1cc(S(=O)(=O)N2CCOCC2)ccc1F	–	–	–	–	42.0	–	–	72.3
CC(c1ccccc1)n1ccnc1CO (stereo not drawn)	–	·	·	–	–	–	·	·
COc1ccc(/C=N/NC(=O)c2cccc([N+](=O)[O-])c2)c2ccccc12	–	–	–	–	57.5	–	–	–
